Data: the OligoGym collection

The sequences below were run against GPRC5C (assay: pooled miR-30 sensor sort-seq; sequence = guide strand). Conditions: shRNA.
Further: reference of the scale not given here.

| Sequence | sensor-assay potency score (higher = more potent) |
| --- | --- |
| ATGATGGTGAGCACAAACGTGG | -1.32 |
| TTCGGACGGAACTTTGTGCATC | -0.913 |
| TAGTACAGGGGGTTGAGGCCTT | 0.25 |
| TTCTTGCCGTCTTTCGGCGGTG | -1.04 |
| TCGTAAGCTCCTTCGGACGGAA | -0.916 |
| TCACAGAGGAGCAAGATCCAGG | -0.72 |
| AAGACCTGAGAGTTCTTGCCGT | 0.1 |
| ATGGTGAGCACAAACGTGGTGA | -0.43 |
| TCCTTCGGACGGAACTTTGTGC | -0.974 |
| TTGGTGTCCTGCACAAAGGGGA | -0.48 |
| TGATGTCGTAAGCTCCTTCGGA | -0.537 |
| TGAGGTTGCAGGAATCTCCAGA | 0.399 |
